Where two headings read alike, the source gives them in different places. Hit rate of the full screen: of about 13,000 compounds, about 3,200 (25%) showed an effect of 50% or more. This is one part of the list.
Test system: P. falciparum stage V gametocytes
Design: BacTiter-Glo ATP luminescence viability of purified stage V gametocytes in 384-well plates, per cent inhibition versus DMSO
Details: 48 h, 5 µM, inhibitor

SMILES | % Inhibition [%] | % Inhibition (% Inhibition) [%]
OCCN1CCN(Cc2ccc(-c3cccc(-c4nc5ccccc5[nH]4)c3)cc2)CC1 [TCMDC-132540] | 6.462 | 
CC[C@H]1CN2CC[C@H]1C[C@H]2[C@H](O)c1cc(N2CCCC(C(=O)N(CC)CC)C2)nc2ccc(OC)cc12 (some centres unmarked) [TCMDC-141434] | 46.24 | 
COc1cc(Nc2ccnc3cc(-c4nccs4)ccc23)ccc1OCCCc1nc2ccccc2[nH]1 [TCMDC-138339] | -6.497 | 
COc1ccc2nc3cc(Cl)ccc3c(NCCCCN)c2c1 [TCMDC-137526] | 92.71 | 
Clc1ccc(CNCC2CCN(CC3CCCCC3)CC2)cc1Cl [TCMDC-139467] | -4.599 | 
C=CCN1C(=O)CN(S(=O)(=O)c2ccc(-n3nc(C)cc3C)cc2)C1=S [TCMDC-131799] | -1.195 | 
CCCCCCNc1c2ccccc2nc2ccccc12 [TCMDC-123957] | -50.01 | 
CCNc1cc(C(=O)N[C@@H](Cc2ccccc2Cl)[C@H](O)CNC2CCCCC2)cc(N2CCCCS2(=O)=O)c1 [TCMDC-135223] | 16.84 | 
O=C(NCCc1ccc(Cl)c(Cl)c1)[C@@H]1CCCN1C(=O)c1ccc(O)c(-c2ccc(Cl)c(Cl)c2)c1 [TCMDC-140871] | 35.67 | 
N#Cc1ccc(/C=C/C(=O)NCCCCCN2CCN(C(=O)Nc3ccc(Cl)c(C(F)(F)F)c3)CC2)cc1 [TCMDC-136098] | -6.45 | 
CN(/N=C/c1ccc(Cl)cc1)c1nc(NCCc2ccc(O)cc2)nc(N2CCNCC2)n1 [TCMDC-138544] | 44.17 | 
CN1CCN(c2ccc(Nc3c4ccccc4nc4ccccc34)cc2)CC1 [TCMDC-123912] | 39.23 | 
COc1nc2c(CCN3CC[C@@H](NCc4cc(C#N)c5c(c4)CCO5)[C@@H](O)C3)ccnc2cc1F [TCMDC-135964] | 90.2 | 
O=C(c1cccc(COc2ccc3c(c2)CCN(C2CCCC2)CC3)c1)N1CCN(c2ccncc2)CC1 [TCMDC-134128] | 76.76 | 
COc1ccc(Cc2c(C)nc3nc(N)nc(N)c3c2C)cc1OC [TCMDC-137649] | 1.878 | 
CC[C@H](C)CNC(=O)c1ccnc(-c2ccc(CNC3Cc4ccccc4C3)cc2)c1 [TCMDC-134253] | 2.834 | 
COc1cc(C)nc2ccc(NC(=O)Nc3ccc4nc(C)cc(OC)c4c3)cc12 [TCMDC-139138] | 8.428 | 
O=C(Nc1ccc(OC2CCN(Cc3ccc(F)cc3)C2)cc1)c1cccs1 (stereo not drawn) [TCMDC-133753] | 15.26 | 

SMILES | % Inhibition [%] | % Inhibition (% Inhibition) [%]
CC[C@H]1CN2CC[C@@H]1C[C@H]2[C@H](O)c1cc(N2CCCC(C)(C)C2)nc2ccc(OC)cc12 [TCMDC-141423] | 67.35 | 
c1ccc(CN2CCC(NCc3cccc(-c4cncc5ccccc45)c3)CC2)cc1 [TCMDC-134152] | 18.28 | 
Oc1cccc(-c2nc3cc(C4=NC5CCCCC5N4)ccc3[nH]2)c1 (centres unmarked) [TCMDC-137219] |  | -17.08
C[C@H](Cc1ccc(OCCNC[C@H](O)c2cccc(Cl)c2)cc1)NC[C@H](O)c1ccc(Cl)c(Cl)c1 [TCMDC-131547] | 69.99 | 
CNc1ccc(CNCc2cccc(-c3ccc(-c4nc5ccc(C(F)(F)F)cc5[nH]4)cc3)c2)cc1 [TCMDC-132982] | -73.95 | 
COc1ccc(C2CCN(CCN3CCC(NC(=O)c4cccc(-c5ccncc5)c4)CC3)CC2)c(OC)c1 [TCMDC-135431] | -2.358 | 
C=CCn1c(SCC(=O)Nc2cc(C)ccc2OC)nc2sc(C)cc2c1=O [TCMDC-123737] | -0.9433 | 
NCc1ccc(CNCc2cccc(-c3cccc(-c4nc5ccccc5[nH]4)c3)c2)cc1 [TCMDC-132817] | 74.49 | 
Cc1cc(NCCc2ccccc2)nc(/N=C(\N)Nc2cccc([N+](=O)[O-])c2)n1 [TCMDC-138371] | 3.581 | 
O=C(/C=C/c1ccc(Cl)c(Cl)c1)NCCCCN1CCCN(C(=O)Nc2ccc(Cl)c(Cl)c2)CC1 [TCMDC-135932] | 87.86 | 
CC(C)(C)OC(=O)N1CCC(C2CCN(C(=O)OC(C)(C)C)CC2)CC1 [TCMDC-132002] | 7.482 | 
COc1ccc(NC(=O)Nc2cccc(-c3ccc(-c4nc5ccc(C(F)(F)F)cc5[nH]4)cc3)c2)cc1 [TCMDC-133244] | -27.48 | 
COc1ccc(CNC(=O)c2cnc3cc(-c4c(C)noc4C)ccc3c2Nc2ccccc2C(C)(C)C)cc1.Cl [TCMDC-136367] | -23.94 | 
O=C(Cc1ccc([N+](=O)[O-])cc1)N1CCc2cc3nccc(N4CCN5CCC[C@@H]5C4)c3cc21 [TCMDC-140039] | -19.96 | 
COc1ccc2ccccc2c1C=NNc1ccnc2cc(Cl)ccc12 [TCMDC-123949] | -70.44 | 
COCCn1c(C)nc2ccccc2c1=O [TCMDC-124916] | -2.427 | 
Cc1cc(-c2ccc(CNCCc3cccs3)cc2)ccc1S(=O)(=O)NCc1ccccc1 [TCMDC-132473] | 18.33 | 

Reference: article PMC4552634, “A New Set of Chemical Starting Points with Plasmodium falciparum Transmission-Blocking Potential for Antimalarial Drug Discovery” (PLoS ONE, 2015)
